Screens as filed in PubChem BioAssay.
aSyn UTR act: Activators via SNCA 5'UTR binding, MLPCN. 300,000 tested, 7.1% active. alpha-synuclein 5'UTR reporter, activators screen. activity score, % (tested at 7.5 µM), hits read low; in the data active means activity score below about -60%
* hit, by the source's call. The list is a sample of the results.

`Cc1cnc(NCCc2ccccc2)s1` gave aSyn UTR act -63*.
Cc1ccc(Cl)c(OCC(=O)Nc2sc(C)c(C)c2C#N)c1 was read as aSyn UTR act -68*.
CC1Oc2cc3oc4c(O)c5c(cc4c(=O)c3c(O)c2C1(C)C)C=CC(C)(C)O5 (centres undefined) was read as aSyn UTR act -265*.
`O=C(c1cccc(COc2ccc(Cl)cc2Cl)c1)N1CCN(c2ccccn2)CC1` gave aSyn UTR act -164*.
Screening CCSc1ncnc2c1oc1ccccc12 returned aSyn UTR act -64*.
CCN1CCN(C(=O)c2cc3ccc(OC)cc3[nH]2)CC1 was read as aSyn UTR act -135*.
For COc1ccc2o/c(=N\O)c(C(=O)Nc3ccc(C)cc3)cc2c1 the results were aSyn UTR act -282*.
O=C(Nc1nc2cc3c(cc2s1)OCCO3)c1ccc(N2C(=O)CCC2=O)cc1 was read as aSyn UTR act -65*.
For Cc1ccc(OCC(=O)Nc2ccc3c(c2)nc(CCN2CCN(C)CC2)n3C)cc1 the results were aSyn UTR act 105.
For O=C(CSc1ccc(F)cc1)Nc1ccccc1Br the results were aSyn UTR act -75*.
`O=C(Nc1ccc2c(c1)CCC2)Nc1ccc2c(c1)OCO2` gave aSyn UTR act -111*.
CN(C)CCCN(C(=O)CCc1ccccc1)c1nc2ccc(F)cc2s1 was read as aSyn UTR act -70*.
COc1ccc(C2=NN(CN3C(=O)C(=O)c4ccccc43)C(c3ccc(OC)cc3)C2)cc1 (centres undefined) was read as aSyn UTR act -182*.
For CCCC(=O)N1CCc2cc(-c3nc(N)sc3C)ccc21 the results were aSyn UTR act -208*.
`COc1ccc2c(c1)sc1nc(-c3ccccc3)cn12` gave aSyn UTR act 105.
For O=C(Nc1ccc([N+](=O)[O-])cc1)C(=O)Nc1cccc(C(=O)O)c1 the results were aSyn UTR act 102.
`Cc1ccccc1Cn1nnc(C(=O)Nc2ccc3c(c2)OCCO3)c1N` gave aSyn UTR act -109*.
For CCOc1cc(/C=C/c2cc(C(F)(F)F)[nH]c(=O)n2)ccc1O the results were aSyn UTR act -79*.
COC(=O)c1ccc(/C=N/Nc2nc3ccccc3[nH]2)cc1 was read as aSyn UTR act -176*.
For CC1CCN(C(=O)CSc2nnc(-c3cccs3)o2)CC1 the results were aSyn UTR act -79*.
For Cc1c(/C(O)=C2\C(=O)C(=O)N(CCN(C)C)C2c2cccs2)cnn1-c1ccccc1 (centres undefined) the results were aSyn UTR act -88*.
Screening C/C(=N/Nc1ccnc2cc(Cl)ccc12)c1ccc(N)cc1 returned aSyn UTR act -177*.
`COC(=O)N/N=C/c1cccc(OCCSc2ccc(Cl)cc2)c1` gave aSyn UTR act -82*.
`Cc1ccc(-c2nc(NCc3ccco3)n(S(C)(=O)=O)n2)cc1` gave aSyn UTR act -72*.
N/C(=N\OC(=O)c1ccc(Cl)c(Cl)c1)c1cccnc1 was read as aSyn UTR act -138*.
`Cc1cc(C)n2nc(Nc3ccccc3)cc2n1` gave aSyn UTR act -165*.
Screening O=C(COC(=O)CCN1C(=O)/C(=C\C=C\c2ccccc2)SC1=S)Nc1cc(F)ccc1F returned aSyn UTR act 64.
O=C(Nc1ccc(O)cc1)c1c(O)c2c([nH]c1=O)CCCC2 was read as aSyn UTR act -131*.
`COc1cc(/C=C(\C#N)c2nc3ccccc3[nH]2)ccc1OC(=O)c1ccco1` gave aSyn UTR act -174*.
O=C(OCCC1Oc2cccnc2NC1=O)c1ccc([N+](=O)[O-])cc1 (centres undefined) was read as aSyn UTR act 34.
Screening N#C/C(=C\c1cn(-c2ccccc2)nc1-c1cc2ccccc2o1)c1nc2ccccc2[nH]1 returned aSyn UTR act -106*.
O=C(Nc1cccnc1)c1ccc(CN2CCc3ccccc3C2)cc1 was read as aSyn UTR act -68*.
For C#CCN1C(=O)S/C(=C\c2ccc(N3CCOCC3)cc2C)C1=O the results were aSyn UTR act -150*.
`Cc1cccc(NC(=O)c2cc(-c3cc(Cl)ccc3O)n[nH]2)c1` gave aSyn UTR act -224*.
For Cc1ccccc1-c1nc(-c2ccccn2)no1 the results were aSyn UTR act 95.
`Cc1cnc(NC(=O)CSc2ccccc2)s1` gave aSyn UTR act -108*.
O=C(/C=C/c1cccc(Cl)c1)Nc1ncccn1 was read as aSyn UTR act -76*.
Screening O=C(Nc1ccc(N2CCOCC2)c(Cl)c1)C1CCCCC1 returned aSyn UTR act -69*.
For Nc1cccc(-c2nc3ccccc3[nH]2)c1 the results were aSyn UTR act -170*.
Screening COCc1cc(C)nc2sc(C(=O)NN)c(-n3cccc3)c12 returned aSyn UTR act 71.
Screening Cc1occc1C(=O)N=Nc1c(O)n(C)c2ccccc12 returned aSyn UTR act -247*.
`Cc1ccc(/C=C/C(=O)Nc2ccc(N(C)C)cc2)o1` gave aSyn UTR act -193*.
`COc1ccc(-c2csc(NC(=O)C3CCCO3)n2)cc1` (centres undefined) gave aSyn UTR act -102*.
For C/C(=N\Nc1ccccc1C(=O)O)c1ccncc1 the results were aSyn UTR act -132*.
For COC(=O)CNc1c(-c2ccccn2)nc2ccc(Br)cn12 the results were aSyn UTR act -83*.
O=C(/C=C/c1ccc(OC(F)F)cc1)Nc1cccc(S(=O)(=O)NC2=NCCCCC2)c1 was read as aSyn UTR act -72*.
Screening O=C(CS(=O)(=O)c1c[nH]c2ccccc12)Nc1ccc2c(c1)OCCO2 returned aSyn UTR act -85*.
Screening CNc1nnc(-c2cccc(N(C)C)c2)s1 returned aSyn UTR act -94*.
For CCOc1ccccc1N1CCN(C(=O)c2cn(CC3CCCCC3)nn2)CC1 the results were aSyn UTR act -84*.
Screening Cc1ccc2cc(NC(=O)c3cccc(F)c3)ccc2n1 returned aSyn UTR act -79*.
`c1ccc(-c2nc(-c3cccnc3)cs2)cc1` gave aSyn UTR act -109*.
Screening Cc1cccc(C)c1OCC(O)CN(Cc1ccccc1O)C1CCCCC1 (centres undefined) returned aSyn UTR act 62.
Screening N#C/C(=C\c1cccc([N+](=O)[O-])c1)c1ccccn1 returned aSyn UTR act -67*.
Screening COc1ccc(Nc2ncnc3sccc23)cc1 returned aSyn UTR act -98*.
Screening c1cc2c(cc1C1CCCCC1)c1c3n2CCCNC3CCC1 (centres undefined) returned aSyn UTR act 87.
`CC(/C=N/NC(=O)Cc1cccn1C)=C\c1ccco1` gave aSyn UTR act -69*.
COc1cccc(/C=C/C(=O)Nc2cccc(C(C)=O)c2)c1OC was read as aSyn UTR act -126*.
NC(=O)C1CC(=O)N(c2ccc(OCc3ccc(Cl)cc3)cc2)C1 (centres undefined) was read as aSyn UTR act -146*.
`CC1(C)CC(=O)c2sc(NC(=O)c3ccco3)nc2C1` gave aSyn UTR act -120*.
Screening CS(=O)c1ccccc1-c1nc(-c2cccc(Cl)c2)no1 (centres undefined) returned aSyn UTR act -144*.
Screening O=C(c1ccc2c(c1)OCCCO2)c1cccs1 returned aSyn UTR act -118*.
`NC(=O)N=Nc1c2[nH]c3ccccc3nc-2c2ccccc12` gave aSyn UTR act active.
For O=C(O)c1ccccc1NN=C1CCCCC1 the results were aSyn UTR act -192*.
For Cc1cccc(C=Nc2ccccc2C(N)=O)c1 the results were aSyn UTR act -70*.
Nc1nc2ccccc2n1C(=O)CCc1ccccc1 was read as aSyn UTR act -63*.
